Results with a measured potency or affinity are listed apart. Activity calls are given as the source filed them. The rule behind the calls is not given here.

A short description of this assay: host cell cytotoxicity of antiviral hits, dose response, cytotoxicity control for West Nile virus antiviral project, secondary assay (AID 1650). The following applies: Mammalian host cell viability, cytotoxicity counter-screen; series mostly up to 10 µM.
Regarding `Cc1c(/C=N/NC(=O)C(C)(C)Oc2ccc(Cl)cc2)cnn1C`, the compound was classed as inactive.

In the case of `COc1cc(C(=O)N/C(=C/c2ccc(F)cc2)C(=O)NC(C(=O)O)c2ccccc2)cc(OC)c1OC` (stereo not given), the result was inactive. Take `O=C(COC(=O)CN1C(=O)c2ccccc2C1=O)Nc1ccc(S(=O)(=O)N2CCCC2)cc1`: the compound was classed as inactive. Next, `CCN1CCN(c2ccc(S(=O)(=O)N3CCCCC3)cc2NC(=O)Cc2c(Cl)cccc2Cl)CC1`: “inactive”; `CN1/C(=C\C(=S)NC(=O)c2cccc(Br)c2)C(C)(C)c2ccccc21`: “inactive”; `CCN(CC)CCCNc1oc(-c2cccc(Cl)c2)nc1C#N`: “inactive”. For the compound `CCOC(=O)C1(Cc2ccccc2C(F)(F)F)CCN(C2CCN(C(C)C)CC2)CC1`, the compound was called inactive. As for `O=C(CNC(=S)N(Cc1ccccc1F)C1CCCCC1)NCC1CCCO1` (stereo not given), the call was inactive. Next, `COc1ccc(-c2csc(N(CCCN(C)C)C(=O)c3ccccc3Cl)n2)cc1`: “inactive”; `Cc1cc(C)cc(SCc2noc(C(=O)NCCN(C)C)c2C(=O)NCCN(C)C)c1`: “inactive”; `COc1cccc2sc3ccc(NCCC4CCCN4C)cc3c(=O)c12` (stereo not given): “inactive”.

For `CN(C)CCCN(C(=O)c1ccc2c(c1)CCCC2)c1nc2ccc(F)cc2s1`, the result was inactive. `COc1cc(C=Nc2c(C)cc(C)cc2C)ccc1OC(C)=O`: the call was inactive. Under `Brc1ccc2c(c1)CN1CCCC1=N2` stands “inactive”; under `Cc1ccc(C)c(N2CCN(CCCNC(=O)CCC(=O)N3CCOc4ccc(Cl)cc43)CC2)c1`, “inactive”; under `COc1ccc(NC(=O)CSc2nc3ccccc3c(=O)n2CCCN2CCC(C)CC2)c(OC)c1`, “inactive”. Under `CC12CC3(C)CC(C)(C1)CC(C(=O)NCC(=O)O)(C2)C3` stands “inactive”; under `COc1ccccc1CN1CCC(CNS(=O)(=O)c2cc(-c3onc(C)c3C)ccc2OC)CC1`, “inactive”; under `Cc1ccc2nc(N(CCCN(C)C)C(=O)c3cc(-c4cccs4)nc4ccccc34)sc2c1`, “inactive”. Regarding `O=C(CSCc1ccc(Cl)cc1)Nc1ccc2c(c1)OCCO2`, the compound was classed as inactive. Under `CCc1ccc(C(=O)Cn2ncc(Cl)c(Cl)c2=O)cc1` stands “inactive”; under `Cc1ccc(/C=C2/Sc3ccc(C(=O)N4CCN(C)CC4)cc3NC2=O)cc1`, “inactive”; under `Cn1cc(CN2CCCC(C(=O)Nc3cccc(-c4cc5ccccc5[nH]4)c3)C2)cn1` (stereo not given), “inactive”.

As for `CCN(CC)S(=O)(=O)c1ccc(NC(=O)CSc2nnc(-c3cccc(OC)c3)n2C)cc1`, the result was inactive. Next, `Cc1cc(OCc2cc(C(=O)NCCN3CCCCC3CO)no2)cc(C)c1Cl` (stereo not given): “inactive”; `O=C(CN1C(=O)/C(=C/c2ccc(C(F)(F)F)cc2)Sc2ccccc21)NCCCN1CCOCC1`: “inactive”; `COc1ccc(-c2ccc(C#N)c(SCC(=O)Nc3sc4c(c3C#N)CCC4)n2)cc1OC`: “inactive”. Take `COc1ccc(C2Nc3ccc4ccccc4c3-c3c2c(=O)oc2ccccc32)cc1` (stereo not given): the result was inactive. With `CCCCCCCCCc1nc2sc3c(c2c(=O)n1NC(=O)c1ccc([N+](=O)[O-])cc1)CC(C)(C)OC3`, the call was inactive. Next, `CC1CCCN(CCCNC(=O)c2ccc3c(c2)N(Cc2ccccc2F)C(=O)c2ccccc2S3(=O)=O)C1` (stereo not given): “inactive”; `Cc1cc(N2CCCC2)nc2ccc(NC(=S)NCCCN3CCC(C)CC3)cc12`: “inactive”; `NS(=O)(=O)c1ccc(NC(=O)c2cc(-c3cc(Cl)ccc3O)n[nH]2)cc1`: “inactive”. On to `CCn1nc(C)c(CN2CCC(C(=O)Nc3cccc(-c4cccc(F)c4)c3)CC2)c1C`, for which the compound was called inactive. `COC(=O)c1ccc(C(=O)Nc2cc(Cl)ccc2Cl)cc1NC(=O)c1ccccc1C`: the compound was called inactive. Next, `CN(C)CCCN1c2ccc([N+](=O)[O-])cc2CCc2cc([N+](=O)[O-])ccc21`: “inactive”; `CN1CCN(CCNC(=O)c2ccc3nc(-c4ccc(F)cc4)c(-c4ccc(F)cc4)nc3c2)CC1`: “inactive”; `CCOC(=O)C(=CNc1ccc2c(c1)nnn2-c1ccc(Cl)cc1)C(=O)OCC`: “inactive”. Next, `CCOC(=O)c1[nH]c2ccccc2c1NC(=O)CC(C)(C)C`: “inactive”; `CCN(CC)CCCNC(=O)c1cc(-c2ccccc2)c(N2CCCCC2)s1`: “inactive”. Next, `Cc1nn(Cc2ccc(Cl)cc2)c(C)c1NC(=O)CSc1nc2c(c(C(F)(F)F)n1)CCc1ccccc1-2`: “inactive”.

Source of the values: PubChem BioAssay AID1650 (Southern Research Specialized Biocontainment Screening …, 2009).
